GSIS activator: GLuc luminescence reporter in INS-1E cells, primary screen for activators of glucose-dependent secretion of insulin; INS-1E GLuc reporter insulin secretion, 2-3 h; activation, % at 16.6 µM; 0.61% of 370,000 active; AID 743287, 2014;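 active means lowest replicate activation of at least 40%, so every replicate reaches that level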;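 further: 0% = median of neutral control wells and 100% = median of IBMX positive control wells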
Vif inh: HIV Vif self-association inhibitors, primary screen, imaging, HEK293T, single point. HEK293T cells, Vif self-association by quenched fluorescence, 24 h. inhibition, % at 7.49 µM. 0.35% of 340,000 active. AID 602346, 2012; in the data active means inhibition above about 50%, passing the limit was not always enough; inconclusive means no clear call, values can overlap the other calls; inactive means below about 31%
dFosB act: activators of delta FosB homodimer, primary screen, biochemical, fluorescence polarization, TAMRA-CDK5 oligo, single point | 0.99% of 340,000 active | Protein FosB (Mus musculus), P13346 | purified delta FosB; percent of positive-control signal above neutral wells | activation, % at 25 µM;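 active means mean activation above about 17%, with every replicate also reaching it, limit read from the data, passing the limit was not always enough; inconclusive means only one of the two conditions met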
Target sequence (P13346 whole entry, looked up): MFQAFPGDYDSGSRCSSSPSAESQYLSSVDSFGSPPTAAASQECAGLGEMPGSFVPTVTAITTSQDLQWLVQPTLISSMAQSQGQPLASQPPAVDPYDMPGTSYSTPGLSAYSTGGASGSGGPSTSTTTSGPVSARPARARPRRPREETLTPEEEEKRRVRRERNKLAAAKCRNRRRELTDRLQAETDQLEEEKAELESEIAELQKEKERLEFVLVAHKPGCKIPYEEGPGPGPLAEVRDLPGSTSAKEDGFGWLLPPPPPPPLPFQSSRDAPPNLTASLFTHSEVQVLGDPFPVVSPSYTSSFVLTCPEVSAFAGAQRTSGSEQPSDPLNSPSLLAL
Bfl-1 A1 inh: caspase 3/7 activation in MEF A1-2A-BIM cells, primary screen, A1 inhibitor project, cell-based, luminescence, HTS. Caspase-Glo 3/7 luminescence, 3 h; percent of clofoctol response, vehicle zero. caspase activation, % (concentration not given with the values). 0.066% of 330,000 active. AID 2462, 2010;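 active means over half of replicate activation scores above 10%, or exactly half above 10 with the replicate mean above 10; inconclusive means replicate mean below 10 yet half the replicates above 10; inactive means over half of replicates below 10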
Neddylation inh: inhibitors of cullin neddylation, primary screen, biochemical, TR-FRET, uHTS, NAE and Ubc12. NEDD8-conjugating enzyme Ubc12 (Homo sapiens) + NEDD8-activating enzyme E1 regulatory …. inhibition, % at 25 µM. 0.58% of 360,000 active; in the data active means inhibition above about 36%
* hit, by the source's call; ? = inconclusive; / = not tested or not shown; + = active, no number. Hits are enriched below; roughly 1.9% of the tested compounds scored in any of these assays.

SMILES	GSIS activator	Vif inh	dFosB act	Bfl-1 A1 inh	Neddylation inh
O=C(NCc1ccccc1C(F)(F)F)c1cccc2c1C(=O)c1ccc(N3CCCCC3)cc1S2(=O)=O	3	+	0	0	-9
C=CCN(c1ccccc1)S(=O)(=O)c1cccc(C(=O)Nc2ccncc2)c1	-43	-26	-9	1	8
C[C@@H]1CN([C@@H](C)CO)C(=O)Cc2cc(NC(=O)c3ccncc3)ccc2O[C@@H]1CN(C)S(C)(=O)=O	12	/	/	/	/
COc1ccc(NC(=O)COC(=O)CNC(=O)C2CCCCC2)cc1OC	59*	-11	-8	2	8
CCOC(=O)C1CC(=O)c2cc(OC)c(OC)cc2C1 (stereo unspecified)	25	-12	-4	2	42*
COC(=O)c1scc(C)c1NC(=O)CC1NCCNC1=O (stereo unspecified)	60*	38	/	0	4
N#CC1=C(N)Oc2n[nH]c(-c3ccccc3)c2C1c1cccnc1 (stereo unspecified)	/	/	-11	0	-8
COc1ccc(NC(=O)Nc2ccc3c(c2)C(=O)N([C@H](C)CO)C[C@@H](C)[C@@H](CN(C)C(=O)Nc2ccc(F)cc2)O3)cc1	7	/	/	/	/
O=C(Nc1ccc2c(c1)OCO2)c1cc(-c2cccc(O)c2)on1	4	20	-8	-2	26
CC(C)NC(=O)Nc1ccc2c(c1)C(=O)N([C@H](C)CO)C[C@H](C)[C@@H](CN(C)C(=O)CCCN(C)C)OCCCC[C@H](C)O2	24	/	/	/	/
CC1(C(=O)NCc2ccccc2)CN(S(C)(=O)=O)CC(=O)N1C1CC1 (stereo unspecified)	65*	/	/	/	-6
COc1cc(/C=N/N=C(N)N)ccc1OCc1ccccc1Cl	15	2	24*	0	-9
CCN1CCCC1CNC(=O)c1ccc2c(c1)NC(=O)/C(=C\c1ccc(C)cc1)S2 (stereo unspecified)	-19	4	39*	3	4
CC(CN(C)Cc1ccccc1)OC(=O)c1cccs1 (stereo unspecified)	/	-1	5	1	4
COc1ccc(/C=C/C(=O)O)cc1COc1cccc(C)c1	47*	15	-1	0	-5
C[C@@H]1CCCCO[C@H](CN(C)C(=O)c2ccncc2)[C@H](C)CN([C@H](C)CO)C(=O)c2cc(N(C)C)ccc2O1	2	/	/	/	/
Cc1ccn2c(Nc3ccccc3)c(-c3ccccn3)nc2c1	-5	-4	33*	0	/
CC(=O)Nc1ccc(NC(=O)C(=O)NCC(c2ccco2)N2CCc3ccccc32)cc1 (stereo unspecified)	15	10	1	32*	3
O=C(/C=C/c1ccccc1)N1CCOCC1	11	9	7	-1	-1
Cn1c(SCC(=O)NC2CCCc3ccccc32)nnc1C1CC1 (stereo unspecified)	82*	-1	7	/	7
COc1ccc(S(=O)(=O)Nc2ccc3c(c2)C(=O)N([C@@H](C)CO)C[C@@H](C)[C@H](CN(C)S(=O)(=O)c2c(C)noc2C)OCCCC[C@@H](C)O3)cc1	-8	/	/	/	/
CSc1nc(N2CCOCC2)c2ccccc2n1	92*	/	-7	2	-12
C[C@H]1[C@@H](c2ccccc2)Oc2ccc(Cl)cc2S(=O)(=O)N1Cc1cccc(F)c1	8	/	/	/	/
CC(C)(C)NC(=O)CN(Cc1ccc(F)cc1)C(=O)Cn1nnc(-c2ccc(F)cc2)n1	-7	58*	-11	0	0
Cn1c(-c2sc3cc(C(F)(F)F)cnc3c2-c2ccccn2)n[nH]c1=S	-26	4	2	0	-6
SMILES	GSIS activator	Vif inh	dFosB act	Bfl-1 A1 inh	Neddylation inh
C[C@@H]1CN([C@H](C)CO)C(=O)c2cc(NC(=O)CCCN(C)C)ccc2O[C@H]1CN(C)S(C)(=O)=O	3	/	/	/	/
COc1cccc(-c2ccc([C@H]3[C@H]4CN(C(=O)C5CCC5)CC(=O)N4[C@H]3CO)cc2)c1	-13	/	/	/	/
C[C@@H]1CN([C@@H](C)CO)C(=O)c2cc(NC(=O)CCC(F)(F)F)ccc2O[C@@H]1CN(C)Cc1ccc(Cl)c(Cl)c1	-38	/	/	/	/
O=C(N=Nc1c(O)[nH]c2ccccc12)c1cc(-c2ccc(F)cc2)n[nH]1	7	4	63*	-1	-4
COc1cc(CNCCc2ccccc2)cc(Cl)c1OCc1ccccc1	122*	/	2	1	-4
CS(=O)(=O)c1ncc(Cl)c(C(=O)Nc2ccc(N3CCOCC3)cc2)n1	/	11	-7	3	5
COc1ccc(-[n+]2c(C)cc(/C=C3\Sc4ccccc4N3C)cc2C)cc1	-39	-2	29*	-2	-219
C[C@H]1CN([C@@H](C)CO)C(=O)c2cccc(NS(=O)(=O)c3ccccc3)c2O[C@H]1CN(C)S(C)(=O)=O	5	/	/	/	/
CC(C(=O)Nc1ccc2c(c1)OCO2)N1CCN(C)CC1 (stereo unspecified)	19	/	-5	0	2
C[C@H](NC(=O)C[C@H]1CC[C@@H]2[C@H](COC[C@@H](O)CN2C(=O)Nc2cc(Cl)cc(Cl)c2)O1)c1ccccc1	-9	/	/	/	/
CC(C)CC#Cc1ccc([C@@H]2[C@H](CO)N3C(=O)CN(C(=O)Cc4ccccc4)C[C@@H]23)cc1	-8	/	/	/	/
C[C@@H]1CCCCO[C@H](CN(C)S(=O)(=O)c2ccccc2)[C@H](C)CN([C@H](C)CO)C(=O)c2cc(NS(=O)(=O)c3ccc(F)cc3)ccc2O1	-19	/	/	/	/
O=S(=O)(Nc1nc2ccccc2nc1NCc1ccco1)c1ccc(Cl)cc1	/	62*	3	-1	7
COc1ccccc1S(=O)(=O)N[C@@H]1CC[C@@H](CCn2cc(C3CCCC3)nn2)O[C@@H]1CO	-2	/	/	/	/
Cc1c(NC(=O)/C(C#N)=C/c2c(Oc3ccccc3)nc3ccccn3c2=O)c(=O)n(-c2ccccc2)n1C	45*	9	-12	-1	24
CC(C)c1ccc2oc(=O)cc(CN3CCCCC3)c2c1	44*	-6	-10	1	0
C[C@@H]1CN([C@@H](C)CO)C(=O)Cc2cc(NC(=O)Nc3ccc4c(c3)OCO4)ccc2O[C@@H]1CN(C)S(=O)(=O)c1cccs1	-19	/	/	/	/
COC(=O)c1ccc(NC(=O)c2cc(-c3ccccn3)nc3ccccc23)cc1	32	62*	7	-1	28
COc1cc(/C=C/C(=O)OCC(=O)NCc2cccs2)ccc1OC(F)F	46*	13	-8	0	4
CCn1c(CSc2nc3ccccc3[nH]2)nc2cc(C(=O)O)ccc21	/	-6	-34	0	48*
Fc1ccc2c(c1)C(c1ccc(N3CCOCC3)cc1)=NNC(c1cccs1)=N2	18	-6	1	-1	41*
CCc1cccc(CC)c1NC(=O)CSc1nnc(C2CC2)n1C	45*	17	-3	0	-1

High-throughput results as filed in PubChem.
